For 76 compounds, activation results are on record in PubChem BioAssay AID560 (The Scripps Research Institute Molecular Screening Center, 2006).

About 980 (1.5%) of roughly 65,000 compounds were called active. The sample as a whole holds a higher share of actives than the screen did. Unmarked numbers belong to inactive results.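 Rule for the calls: active = activation above the mean of all tested compounds plus 3 SD (cut at about 49% in these data); inactive = the rest.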

Chain of Nuclear receptor ROR-alpha (Homo sapiens) (P35398 whole entry, looked up, the tested form may be a part): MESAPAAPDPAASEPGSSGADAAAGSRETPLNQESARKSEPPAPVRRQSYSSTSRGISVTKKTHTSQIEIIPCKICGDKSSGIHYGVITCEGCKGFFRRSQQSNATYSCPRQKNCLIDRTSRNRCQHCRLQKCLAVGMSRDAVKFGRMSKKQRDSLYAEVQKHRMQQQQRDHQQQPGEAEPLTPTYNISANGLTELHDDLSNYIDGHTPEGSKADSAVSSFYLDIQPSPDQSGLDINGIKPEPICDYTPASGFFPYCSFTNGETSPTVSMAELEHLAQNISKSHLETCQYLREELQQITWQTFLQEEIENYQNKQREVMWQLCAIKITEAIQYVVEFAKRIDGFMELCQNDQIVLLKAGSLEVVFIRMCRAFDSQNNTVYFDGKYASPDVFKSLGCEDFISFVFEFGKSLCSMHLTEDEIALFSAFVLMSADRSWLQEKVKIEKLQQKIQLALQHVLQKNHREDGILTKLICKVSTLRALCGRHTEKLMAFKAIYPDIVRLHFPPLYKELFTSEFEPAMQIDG

The assay has as its target Nuclear receptor ROR-alpha (Homo sapiens) (UniProt P35398). Kind of assay: activators of orphan receptor RORA, primary screen, cell-based, luminescence (AID 560).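 Note: 0% = DMSO-treated RORA cells and 100% = added signal equal to DMSO minus mock-transfected cells.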 As to conditions: CHO-K1 Gal4-RORA LBD luciferase reporter, at 10 µM, active compounds read high, percent increase over mock-subtracted basal signal.
Turning to `COc1cccc(OCC(=O)Nc2ccccc2C(N)=O)c1`, the activation was 1.9%.

For `Cc1cccc(-c2noc(-c3ccc(F)cc3)n2)c1`, the activation was 31%.

Consider `COc1ccc(C(=O)Nc2nncs2)c(OC)c1`, for which the activation was 62.9% (active).

For `O=C(Nc1cccc(-c2nnc(-c3ccccc3)o2)c1)C1CCCO1` (stereo unspecified), the activation is 61.1% (active).

On to `COC(=O)c1sc(NC(=O)c2ccc(OC)cc2OC)nc1C`, for which the activation was -38.1%.

For the compound `COc1ccc(-c2nc(SCC(=O)N3CCOCC3)n[nH]2)cc1`, the activation is 8.1%.

As for `c1ccc2[nH]c(-c3nc4ccccc4[nH]3)nc2c1`, the activation was 14.8%.

As to `COC(=O)c1cccc(NC(=O)CN2CCC(NC(=O)c3cc(OC)c(OC)c(OC)c3)CC2)c1`, the activation is 17.2%.

For the compound `CC1CCN(c2oc(-c3ccccc3F)nc2C#N)CC1`, the activation was 29%.

As to `COc1cc(N=Cc2c(O)[nH]c3ccccc23)cc(OC)c1OC`, the activation is -15.8%.

Turning to `Oc1ccc(Cl)cc1/C=N/c1nc2ccccc2[nH]1`, the activation is 51.7% (active).

For the compound `Cn1c(CNC(=O)C(C)(C)C)nc2ccccc21`, the activation is 13.9%.

As for `COCc1nnc(NC(=O)CS(=O)(=O)Cc2ccccc2)s1`, the activation was -0.8%.

On to `CCOC(=O)c1cc(NC(=O)c2cccnc2)cc(C(=O)OCC)c1`, for which the activation is -17.2%.

On to `CC(C)c1nc2oc3c(N4CCN(C)CC4)ncnc3c2c2c1CCC2`, for which the activation is 13.9%.

As to `Oc1ccc(-c2csc(Nc3cccnc3)n2)cc1`, the activation is 5.9%.

With `O=C1CCCC2=C1C(c1cccs1)n1nc(SCc3ccccc3)nc1N2` (stereo unspecified), the activation was -13.1%.

For `O=C1C(C=NCC2CCCO2)=C(O)c2ccccc21` (stereo unspecified), the activation is 48.7% (active).

On to `Cc1cc2nc(-c3ccc(NC(=O)c4cccnc4)cc3)oc2cc1C`, for which the activation was 71.6% (active).

Consider `Cc1cc(O)ccc1-c1cnc2ccccc2n1`, for which the activation was 30.5%.

In the case of `CCCC(=O)N=c1sc2cccc(F)c2n1C`, the activation is 5.7%.

For `Cc1ccc(CN2C(=O)CCC2C(=O)NCCCN2CCCCC2C)cc1` (stereo unspecified), the activation was 13.7%.

For `O=C(Nc1ccon1)c1cccc(Cl)c1`, the activation was -2.3%.

For `O=c1oc2cc(O)ccc2cc1-c1ccc(F)cc1`, the activation is 61.8% (active).

Take `Cc1cc(NC(=O)c2cnn3cccnc23)n(-c2ccccc2)n1`: the activation is 10%.

`Nc1c(C(=O)NCc2ccccc2)nnn1Cc1cccc(Cl)c1`: the activation was 9.8%.

For `COc1ccc(CC(=O)Nc2ccc(-c3nnc(-c4ccccc4)o3)cc2)cc1`, the activation was 8.7%.

As to `Cc1noc(NS(=O)(=O)c2ccc(NC(=O)C34CCC(CC3)C4)cc2)c1C`, the activation was 11.6%.

`O=C(NC1=NCCS1)c1ccc(Cl)s1`: the activation was 80.1% (active).

For `c1ccc2c(NCC3CCCO3)nc(-c3ccncc3)nc2c1` (stereo unspecified), the activation was -11.3%.

With `COc1ccc(OCCCON2C(=O)c3ccccc3C2=O)cc1`, the activation was -11.1%.

On to `CCOC(=O)c1nc(-c2ccc3c(c2)OCO3)[nH]c1C`, for which the activation was 66.7% (active).

As to `CCN1C(=O)c2cccc3c(N)ccc1c23`, the activation was -26%.

In the case of `COC(=O)c1cc(C(=O)OC)cc(N2C(=O)CC(N3CCN(c4ccccc4)CC3)C2=O)c1` (stereo unspecified), the activation is 15.5%.

On to `CC(Cc1cccs1)NC(=O)NC1CCCCC1` (stereo unspecified), for which the activation was 31.7%.

For the compound `CC(=O)Nc1cccc(-c2cnc3ccccc3n2)c1`, the activation is 72.9% (active).

On to `COC(=O)Cc1cc(=O)n(-c2nc3ccccc3s2)[nH]1`, for which the activation is -10.3%.

As for `C=C(C)CSc1nc(N)c2c3c(sc2n1)CCC3`, the activation is 56.2% (active).

Turning to `O=C(COc1ccccc1)N1CCc2ccccc2C1`, the activation is 18.5%.

For the compound `N#CC(=C1SC=CS1)c1nc(-c2ccccc2)cs1`, the activation is 59.7% (active).

Take `O=C(CCn1c(=O)oc2ccccc21)Nc1ccon1`: the activation is 8.2%.

Regarding `CC(NC(=O)COc1ccccc1)C(=O)NC1=NCCS1` (stereo unspecified), the activation is -14.4%.

Regarding `O=C(CN1C(=O)C2C3C=CC(C3)C2C1=O)NCCc1ccccc1Cl` (stereo unspecified), the activation is 0.8%.

In the case of `COc1ccccc1N1CCN(C(=O)c2cc(-c3ccc(Br)cc3)on2)CC1`, the activation is -2.4%.

For the compound `CCS(=O)(=O)n1nc(-c2ccccc2)nc1SCc1ccccc1`, the activation was 32.6%.

Take `Cn1cccc1C(=O)Nc1nccs1`: the activation was 12.1%.

With `Cn1c(SCc2nc3ccccc3s2)nnc1-c1ccc2c(c1)OCO2`, the activation is 37.8%.

Consider `Cc1ccnc(NC(=O)c2ccc(NC(=O)c3ccco3)cc2)c1`, for which the activation was 29.2%.

As for `CN(C)CCSc1nc(N)c2c3c(sc2n1)COC(C)(C)C3`, the activation was 10.3%.

Turning to `Cn1c(=NC(=O)c2ccco2)sc2cccc(F)c21`, the activation is 61.5% (active).

Regarding `CCOc1cc(C(=O)Nc2ncccn2)cc(OCC)c1OCC`, the activation was -3.1%.

Regarding `N#Cc1nc(COc2ccc(-c3ccccc3)cc2)oc1NCc1cccnc1`, the activation was -0.3%.

`Cc1c(NC(=O)c2coc(=O)c(Br)c2)c(=O)n(-c2ccccc2)n1C`: the activation was -0.3%.

For `OCCCN1c2ccccc2Nc2nnc(-c3ccccc3)cc21`, the activation was 56.8% (active).

As for `Cc1cccc(-n2ncc3c(N4CCc5ccccc54)ncnc32)c1`, the activation was 2%.

On to `CCc1c(C)sc(NC(=O)OC)c1C(=O)N1CCOCC1`, for which the activation is -6.7%.

On to `Cc1ccccc1-c1nnn(CC(=O)c2ccc(S(=O)(=O)N3CCCC3)cc2)n1`, for which the activation was -9.2%.

For the compound `CCOC(=O)c1c(C)c(C(=O)NCCc2ccc(S(N)(=O)=O)cc2)c(C)n1CC`, the activation was 17.3%.

`O=C(CCCn1c(SCC(=O)c2ccc(F)cc2)nc2ccccc2c1=O)NCc1ccco1`: the activation is 40.5%.

With `COC(=O)c1ccc(NC(=O)c2ccco2)cc1`, the activation is 77.4% (active).

`O=C(c1cc(-c2cccs2)on1)N1CCCCC1`: the activation was 63.4% (active).

`C=C(C)Cn1c(SCC(=O)NCc2ccco2)nc2sc3c(c2c1=O)CCC3`: the activation was -4%.

For `Cc1nnc(SCC(=O)Nn2cnnc2)s1`, the activation is 2.5%.

For `Cc1ccc(C(=O)N2CCN(C3CCCCC3)CC2)s1`, the activation was -13.8%.

Consider `COc1ccc(-c2cc3ccc(OCc4nn[nH]n4)cc3oc2=O)cc1`, for which the activation was -23.3%.

On to `CCN1C(=O)/C(=C2/Sc3ccccc3N2CCCS(=O)(=O)O)SC1=S`, for which the activation is -2.8%.

Regarding `Cn1c(COc2ccc(Cl)cc2)nc2ccccc2c1=O`, the activation is 7.3%.

Turning to `CCOc1cc(S(=O)(=O)NCc2ccc3c(c2)OCO3)ccc1F`, the activation is -24.1%.

For `CCCCOc1ccc(NC(=O)CSCC(=O)OCC)cc1`, the activation was -11.3%.

Turning to `Cc1ccc(C)c(NC(=O)C2CCCN2C(=O)OC(C)(C)C)c1` (stereo unspecified), the activation was -9%.

For the compound `O=C(Cc1nn[nH]n1)NCCC1=CCCCC1`, the activation was -13.7%.

Take `Cn1nnc2cc(C(=O)NCCC3=CCCCC3)ccc21`: the activation was 18.1%.

For the compound `O=C(O)CSCc1nc2ccccc2s1`, the activation is 18.2%.

Consider `COC(=O)c1c(NC(=O)c2cccs2)sc2c1CCCC2`, for which the activation is 19.4%.

With `Cc1cccc(NC(=O)COc2ccccc2C)n1`, the activation is -18.4%.

As for `Cn1c(SCC(=O)c2cccs2)nnc1-c1ccco1`, the activation is 20.4%.
